# Test results taken from article PMC7862700, “An all-to-all approach to the identification of sequence-specific readers for epigenetic DNA modifications on cytosine”.
# Tests used:
# Assay in all cases: DAPPL (digital affinity profiling via proximity ligation, sequencing); 10 mM Tris-HCl pH 7.5, 50 mM NaCl, 1 mM DTT, 4% glycerol, room temperature, 30 min; GST-TFs on glutathione beads, 16-mer random dsDNA library, 0.1% formaldehyde crosslink after washing; high values mean tight binding
# Conditions in all cases: protein: recombinant; tags: N-terminal GST; dsDNA, one strand shown
# FLI1 = biological target: T1, FLI1 (Homo sapiens, UniProt Q01543 1-452)
# T1 sequence: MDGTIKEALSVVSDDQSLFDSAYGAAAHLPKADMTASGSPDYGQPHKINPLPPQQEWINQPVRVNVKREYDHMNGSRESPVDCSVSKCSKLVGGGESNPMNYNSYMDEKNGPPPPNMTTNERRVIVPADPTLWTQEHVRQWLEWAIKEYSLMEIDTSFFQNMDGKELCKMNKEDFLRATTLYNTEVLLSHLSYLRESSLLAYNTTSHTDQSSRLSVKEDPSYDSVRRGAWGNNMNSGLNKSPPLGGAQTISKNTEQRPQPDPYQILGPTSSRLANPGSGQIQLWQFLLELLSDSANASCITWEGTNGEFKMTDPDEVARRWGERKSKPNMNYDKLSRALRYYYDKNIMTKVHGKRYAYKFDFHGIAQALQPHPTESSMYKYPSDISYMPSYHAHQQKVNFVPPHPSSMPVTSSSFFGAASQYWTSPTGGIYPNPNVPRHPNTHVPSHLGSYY
# Outline: (§1)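 Yeast served to express human transcription factors as GST fusions, which were then captured on glutathione beads and labelled with DNA barcodes. Pooled with a tag-only sample, they were incubated with 200 nmole of a 16-mer random double-stranded DNA library for 30 min at room temperature in Tris/NaCl/DTT/glycerol buffer, washed, crosslinked with 0.1% formaldehyde, ligated by proximity, amplified by PCR and sequenced. Dividing each hexamer's read frequency for a factor by its frequency for the tag-only sample gives the binding signal.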
# ELK1 = biological target: T2, ELK1 (Homo sapiens, UniProt P19419 1-428)
# T2 sequence: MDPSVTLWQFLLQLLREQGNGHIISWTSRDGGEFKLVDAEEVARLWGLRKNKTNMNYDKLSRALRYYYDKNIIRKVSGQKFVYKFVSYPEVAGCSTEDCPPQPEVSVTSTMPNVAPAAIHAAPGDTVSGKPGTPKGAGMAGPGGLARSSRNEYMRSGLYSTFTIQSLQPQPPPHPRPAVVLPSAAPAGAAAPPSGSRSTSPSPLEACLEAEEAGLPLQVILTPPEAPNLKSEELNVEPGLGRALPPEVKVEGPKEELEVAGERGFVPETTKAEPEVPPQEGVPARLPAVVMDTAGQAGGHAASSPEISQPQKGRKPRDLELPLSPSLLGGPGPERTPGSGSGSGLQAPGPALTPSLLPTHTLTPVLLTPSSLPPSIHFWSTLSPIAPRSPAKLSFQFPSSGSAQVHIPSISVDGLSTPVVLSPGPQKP
# Outline: as §1
# GABPA = biological target: T3, GABPA (Homo sapiens, UniProt Q06546 1-454)
# T3 sequence: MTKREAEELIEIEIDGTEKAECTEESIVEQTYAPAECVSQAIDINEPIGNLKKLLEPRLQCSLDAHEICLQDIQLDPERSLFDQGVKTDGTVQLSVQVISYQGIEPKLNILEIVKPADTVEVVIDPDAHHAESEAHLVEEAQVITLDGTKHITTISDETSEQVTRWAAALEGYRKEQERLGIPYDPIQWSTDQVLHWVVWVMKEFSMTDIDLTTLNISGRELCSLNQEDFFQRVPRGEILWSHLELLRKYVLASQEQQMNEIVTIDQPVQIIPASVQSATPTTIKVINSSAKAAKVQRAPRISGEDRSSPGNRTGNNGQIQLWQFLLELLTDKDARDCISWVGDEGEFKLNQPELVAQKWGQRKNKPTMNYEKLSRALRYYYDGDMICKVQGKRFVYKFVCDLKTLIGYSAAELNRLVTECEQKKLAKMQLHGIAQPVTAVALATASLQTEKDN
# Outline: as §1
# ERG = biological target: T4, ERG (Homo sapiens, UniProt P11308 1-479)
# T4 sequence: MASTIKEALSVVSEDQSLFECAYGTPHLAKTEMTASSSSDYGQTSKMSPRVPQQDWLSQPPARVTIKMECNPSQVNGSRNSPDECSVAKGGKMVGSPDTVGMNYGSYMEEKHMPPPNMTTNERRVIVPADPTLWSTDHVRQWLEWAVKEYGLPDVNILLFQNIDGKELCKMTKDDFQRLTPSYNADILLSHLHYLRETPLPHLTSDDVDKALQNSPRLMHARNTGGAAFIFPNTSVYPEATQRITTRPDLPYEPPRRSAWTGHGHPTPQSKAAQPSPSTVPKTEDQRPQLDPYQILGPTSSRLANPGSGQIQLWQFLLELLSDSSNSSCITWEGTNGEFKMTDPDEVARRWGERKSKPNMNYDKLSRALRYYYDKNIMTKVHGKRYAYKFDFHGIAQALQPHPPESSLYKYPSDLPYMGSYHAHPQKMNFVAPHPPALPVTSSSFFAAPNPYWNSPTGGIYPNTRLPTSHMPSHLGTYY
# Outline: as §1
# ELF1 = ELF1 (Homo sapiens, UniProt P32519 1-619)
# Outline: as §1
# EHF = biological target: T5, EHF (Homo sapiens, UniProt Q9NZC4 1-300)
# T5 sequence: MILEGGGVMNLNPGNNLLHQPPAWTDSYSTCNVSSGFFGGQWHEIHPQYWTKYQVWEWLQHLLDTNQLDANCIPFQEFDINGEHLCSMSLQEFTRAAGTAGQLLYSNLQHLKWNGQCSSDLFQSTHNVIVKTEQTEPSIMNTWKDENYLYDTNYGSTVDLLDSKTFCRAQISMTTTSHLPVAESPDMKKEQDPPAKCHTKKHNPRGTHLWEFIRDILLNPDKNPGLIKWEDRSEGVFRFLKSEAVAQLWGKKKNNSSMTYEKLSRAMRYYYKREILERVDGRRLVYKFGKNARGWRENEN
# Outline: as §1
# SPIB = SPIB (Homo sapiens, UniProt Q01892 1-262)
# Outline: as §1
# ELK3 = biological target: T6, ELK3 (Homo sapiens, UniProt P41970 1-407)
# T6 sequence: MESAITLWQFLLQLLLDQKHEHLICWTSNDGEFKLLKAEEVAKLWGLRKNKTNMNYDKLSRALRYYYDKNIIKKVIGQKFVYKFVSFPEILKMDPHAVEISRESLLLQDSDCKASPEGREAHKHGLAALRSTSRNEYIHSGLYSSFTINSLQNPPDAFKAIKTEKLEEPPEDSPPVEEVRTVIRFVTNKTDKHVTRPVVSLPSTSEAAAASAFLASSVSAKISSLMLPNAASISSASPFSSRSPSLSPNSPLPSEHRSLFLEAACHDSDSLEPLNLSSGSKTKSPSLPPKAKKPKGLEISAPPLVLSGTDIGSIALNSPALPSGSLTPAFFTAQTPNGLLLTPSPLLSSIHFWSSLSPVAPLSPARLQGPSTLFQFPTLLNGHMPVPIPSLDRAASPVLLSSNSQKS
# Outline: as §1
# SPIC = biological target: T7, SPIC (Homo sapiens, UniProt Q8N5J4 1-248)
# T7 sequence: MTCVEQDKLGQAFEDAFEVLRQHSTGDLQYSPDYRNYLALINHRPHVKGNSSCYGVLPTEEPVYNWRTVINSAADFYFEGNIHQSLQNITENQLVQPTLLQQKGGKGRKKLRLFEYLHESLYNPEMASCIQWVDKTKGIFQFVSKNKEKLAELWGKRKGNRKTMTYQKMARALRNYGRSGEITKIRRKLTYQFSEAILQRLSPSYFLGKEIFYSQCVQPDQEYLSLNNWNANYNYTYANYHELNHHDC
# Outline: as §1
# Sequence of ELF1 (P32519 whole entry): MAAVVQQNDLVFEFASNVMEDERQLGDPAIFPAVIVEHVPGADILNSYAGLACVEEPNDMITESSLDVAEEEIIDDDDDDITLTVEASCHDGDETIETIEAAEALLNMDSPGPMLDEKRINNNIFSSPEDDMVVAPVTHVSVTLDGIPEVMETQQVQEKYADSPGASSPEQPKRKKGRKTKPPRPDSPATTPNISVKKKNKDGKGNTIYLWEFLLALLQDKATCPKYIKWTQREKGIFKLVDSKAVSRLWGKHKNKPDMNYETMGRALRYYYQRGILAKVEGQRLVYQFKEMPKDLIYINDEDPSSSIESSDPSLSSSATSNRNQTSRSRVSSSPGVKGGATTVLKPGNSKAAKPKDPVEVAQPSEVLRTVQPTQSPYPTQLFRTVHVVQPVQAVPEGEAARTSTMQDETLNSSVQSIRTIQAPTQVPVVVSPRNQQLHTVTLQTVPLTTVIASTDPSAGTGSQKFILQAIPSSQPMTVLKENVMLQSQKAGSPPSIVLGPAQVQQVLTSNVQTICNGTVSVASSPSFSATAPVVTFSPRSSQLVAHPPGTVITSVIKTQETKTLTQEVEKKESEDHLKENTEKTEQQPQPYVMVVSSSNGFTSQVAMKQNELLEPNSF
# Sequence of SPIB (Q01892 whole entry): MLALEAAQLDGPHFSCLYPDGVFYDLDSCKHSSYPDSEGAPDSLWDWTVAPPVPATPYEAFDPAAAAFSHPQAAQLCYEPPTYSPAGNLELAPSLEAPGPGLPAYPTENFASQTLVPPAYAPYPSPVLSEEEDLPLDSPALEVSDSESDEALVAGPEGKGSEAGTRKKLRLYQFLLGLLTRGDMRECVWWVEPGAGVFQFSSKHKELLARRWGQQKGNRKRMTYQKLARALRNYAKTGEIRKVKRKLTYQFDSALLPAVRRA
sequence,measurement,setting,value
TTAGAT,binding signal,FLI1,"1.05 fold enrichment (6-mer frequency, TF over GST control)"
same,binding signal,ELK1,"1.16 fold enrichment (6-mer frequency, TF over GST control)"
same,binding signal,GABPA,"1.06 fold enrichment (6-mer frequency, TF over GST control)"
same,binding signal,ERG,"1.04 fold enrichment (6-mer frequency, TF over GST control)"
same,binding signal,ELF1,"1.03 fold enrichment (6-mer frequency, TF over GST control)"
same,binding signal,EHF,"1.13 fold enrichment (6-mer frequency, TF over GST control)"
same,binding signal,SPIB,"1.05 fold enrichment (6-mer frequency, TF over GST control)"
same,binding signal,ELK3,"1.09 fold enrichment (6-mer frequency, TF over GST control)"
same,binding signal,SPIC,"1.04 fold enrichment (6-mer frequency, TF over GST control)"
